Screening results: PubChem BioAssay, Broad Institute
Ecoli rRNA inh = inhibitors of bacterial rRNA selective over humanized ribosomes; E. coli WT GFP vs humanized-ribosome RFP mutants, fluorescence, 24 h; hits give low values; DMSO median 0, no signal -100; AID 720706; GFP signal change (wild-type ribosome), % (concentration not given with the values); 1.6% of 350,000 active;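 active means significant combined selectivity score with lowered wild-type GFP, culture density cut under 30%, mutant RFP and density less affected; inactive means any of these conditions unmet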
CaV13 FRET inh = Disruptors of the CACNA1D IQ motif to Ca2+-dependent inactivation inhibitor domain association, primary screening, Förster resonance energy transfer in intact living …; HEK cells, CFP/YFP FRET ICDI-IQ, plate reader, 10 min; percent FRET-ratio fall versus neutral wells; inhibition, % at 12.3 µM; AID 743397; 0.098% of 340,000 active;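 active means mean replicate inhibition of at least 30% and at least 1% of replicates passing that level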;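 further: 0% = median of the neutral control wells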
PGC1a acetyl inh = modulators of PGC1a acetylation; 0.17% of 350,000 active; U2OS PGC1a acetylation, AlphaScreen anti-acetyl-lysine; with virally co-expressed GCN5 acetyltransferase; inhibition, % at 15.6 µM;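 active means every replicate shows inhibition of at least 40%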;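 further: 0% = neutral control wells and 100% = positive control wells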
ERAP1 inh = blocks human ERAP1 aminopeptidase activity | Q9NZ08 | recombinant ERAP1, Leu-AMC fluorescence, 60 min | AID 652197 | inhibition, % at 10.7 µM | 0.15% of 340,000 active;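 active means mean replicate inhibition of at least 30%, or all replicates individually reaching that 30% level; inactive means mean below 30% and not every replicate reaching it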;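 further: 0% = neutral control wells and 100% = L-leucinethiol positive control wells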
Target sequence (Q9NZ08 whole entry, looked up): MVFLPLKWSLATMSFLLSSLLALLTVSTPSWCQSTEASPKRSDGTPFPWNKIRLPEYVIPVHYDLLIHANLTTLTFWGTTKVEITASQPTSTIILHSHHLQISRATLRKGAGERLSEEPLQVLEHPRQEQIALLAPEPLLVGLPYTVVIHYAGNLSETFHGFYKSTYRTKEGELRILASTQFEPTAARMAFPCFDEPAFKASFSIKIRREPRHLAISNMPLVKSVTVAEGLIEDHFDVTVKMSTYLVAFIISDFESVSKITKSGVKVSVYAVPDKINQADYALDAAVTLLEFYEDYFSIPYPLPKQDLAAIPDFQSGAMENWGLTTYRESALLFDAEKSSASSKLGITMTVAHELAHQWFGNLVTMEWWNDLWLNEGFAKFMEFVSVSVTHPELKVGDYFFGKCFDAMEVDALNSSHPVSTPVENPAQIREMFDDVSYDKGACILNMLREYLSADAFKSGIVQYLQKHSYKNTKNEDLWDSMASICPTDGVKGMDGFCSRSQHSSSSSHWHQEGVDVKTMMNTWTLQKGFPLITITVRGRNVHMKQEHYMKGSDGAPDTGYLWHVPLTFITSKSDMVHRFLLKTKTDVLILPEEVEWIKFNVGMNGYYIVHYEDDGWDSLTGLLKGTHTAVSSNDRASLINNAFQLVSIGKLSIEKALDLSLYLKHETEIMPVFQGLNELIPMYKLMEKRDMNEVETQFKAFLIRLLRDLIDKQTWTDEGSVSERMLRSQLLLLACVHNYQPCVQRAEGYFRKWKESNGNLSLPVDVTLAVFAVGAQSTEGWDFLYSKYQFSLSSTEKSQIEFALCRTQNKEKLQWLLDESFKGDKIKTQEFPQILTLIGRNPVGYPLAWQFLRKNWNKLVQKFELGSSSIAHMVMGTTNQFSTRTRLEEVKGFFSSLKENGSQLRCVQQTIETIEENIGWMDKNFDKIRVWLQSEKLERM
DENV2 CPE = protects cells from dengue virus 2 cytopathic effect | CPE inhibition, % at 9.99 µM | DENV2-infected cells, cytopathic effect rescue, plate reader | 1.7% of 350,000 active; in the data active means CPE inhibition above about 20%, passing the limit was not always enough; tested in BHK-21 cells;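 further: 0% = median of neutral control wells and 100% = median of positive control wells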
INS-1E GSIS act = primary screen for activators of insulin secretion dependent on glucose, INS-1E cells, GLuc reporter luminescence; INS-1E GLuc reporter insulin secretion, 2-3 h; AID 743287; activation, % at 16.6 µM; 0.61% of 370,000 active;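 active means lowest replicate activation of at least 40%, so every replicate reaches that level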;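 further: 0% = median of neutral control wells and 100% = median of IBMX positive control wells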
* hit, by the source's call; u = inconclusive; x = no result given; ! = a repeat was not active. Rows were chosen to be rich in hits. Some 3.2% of all compounds tested hit in one or more screens of this group.

SMILES | Ecoli rRNA inh | CaV13 FRET inh | PGC1a acetyl inh | ERAP1 inh | DENV2 CPE | INS-1E GSIS act
CC12CCC3C(CCC4CC(O)CCC43C)C1CC(O)C2 (stereo unspecified) | -28.1* | -11.1 | -1.3 | -0.8 | 4.5 | 23.6
O=C(CCn1cncn1)N1CCCC(N2CCN(c3ccc(F)cc3)CC2)C1 (stereo unspecified) | 2.7 | -2.1 | 3.2 | 1.0 | 43.3* | 16.1
CC(=O)N1[C@@H](CO)[C@H](c2ccc(-c3ccccc3)cc2)[C@@H]1CNC(=O)C1CC1 | 0.7 | x | 5.5 | x | -6.1 | 4.0
COc1ccc(CN(C)C[C@@H]2Oc3ccc(NC(=O)Nc4ccc(F)cc4)cc3CC(=O)N([C@H](C)CO)C[C@@H]2C)cc1 | -15.6 | x | -3.3 | -1.7 | -2.4 | -4.4
CCOC(=O)C1=C(COC(=O)c2cccs2)NC(=O)NC1C (stereo unspecified) | -0.4 | -6.0 | x | -1.7 | -7.1 | 58.9*
COc1ccc(-c2csc(C3=C(O)CN(C(C)C)C3=N)n2)cc1OC | -34.9* | -4.6 | -5.7 | 1.3 | 6.3 | 21.4
O=C(Cc1ccccn1)N[C@@H]1CC[C@H](CCNC(=O)c2cc(Cl)cc(Cl)c2)O[C@H]1CO | -1.0 | x | 7.9 | 0.4 | 2.1 | 23.5
COC(=O)[C@@]12C[C@@H](CC(=O)NCc3ccc(OC)c(OC)c3)C(=O)N(Cc3ccco3)C1=CCC(C)(C)C2 | x | -16.3 | x | -0.1 | 21.9* | -15.4
N#Cc1c2ccc(OCC(N)=O)cc2n2ccccc12 | -2.2 | 77.2* | -1.0 | -2.5 | 1.6 | 8.3
CCCC(=O)N(CCN(Cc1ccccc1)C(=O)CCC)Cc1ccccc1 | x | x | -16.5 | x | x | x
Cc1nc2ccc(N)cc2c(=O)n1Cc1ccc(Cl)cc1 | x | -5.2 | 5.1 | x | x | x
CCCC(=O)Nc1ccc2c(c1)C(=O)N(C)C[C@H](OC)[C@H](C)CN(CCC(F)(F)F)[C@@H](C)CO2 | -1.0 | x | -2.1 | -0.8 | 22.5* | 0.6
COc1ccc(NC(=O)Nc2ccc3c(c2)CC(=O)N([C@H](C)CO)C[C@@H](C)[C@@H](CN(C)C(=O)Nc2cccc4ccccc24)O3)cc1 | -0.6 | x | -0.8 | x | u | -1.3
O=C(Nc1ccc(S(=O)(=O)N2CCOCC2)cc1)c1ccc([N+](=O)[O-])o1 | -24.4* | -1.2 | -47.4 | 0.4 | -12.0 | -33.8
CC(C)C#Cc1ccc2c(c1)O[C@@H](CN(C)C(=O)NC(C)C)[C@H](C)CN([C@@H](C)CO)S2(=O)=O | -2.9 | x | -2.7 | x | -0.1 | -4.6
O=C(N[C@H]1CC[C@@H](CC(=O)N2CCc3ccccc3C2)O[C@@H]1CO)C1CCOCC1 | 0.5 | x | -2.9 | x | -4.9 | 9.1
C[C@H]1CN([C@@H](C)CO)C(=O)c2cccc(NC(=O)C3CCOCC3)c2O[C@H]1CN(C)CC1CCCCC1 | 0.1 | x | 16.7 | -2.8 | 43.6* | 11.3
Cc1ccc(S(=O)(=O)N2[C@@H](c3ccc(Br)cc3)C(C(=O)O)=CC[C@H]2c2ccc(C(C)C)cc2)cc1 | -23.1* | -9.2 | 8.1 | x | 23.3* | -38.5
C[C@@H]1CN([C@@H](C)CO)C(=O)c2cc(-c3cccnc3)cnc2O[C@@H]1CN(C)C(=O)c1ccccc1F | 5.5 | x | 8.8 | 1.3 | 45.9* | 0.9
COc1ccc(C=C(C#N)c2ccc(OC)cc2)cc1 | -17.5 | -9.9 | -9.8 | 2.9 | 0.9 | 22.3
C[C@H]1CN([C@@H](C)CO)C(=O)c2cccc(N(C)C)c2O[C@H]1CN(C)C | 2.1 | x | 10.1 | 2.7 | -3.6 | 13.4
Nc1c(C(=O)Nc2ccc3c(c2)OCCO3)nnn1Cc1ccc(Cl)cc1 | -3.2 | -5.8 | x | -0.6 | 5.2 | 45.0*
C[C@@H]1CN([C@@H](C)CO)C(=O)c2cccc(NC(=O)CCCCCC(=O)Nc3ccccc3N)c2O[C@@H]1CN(C)C(=O)Nc1ccccc1 | -0.3 | x | x | x | x | 8.2
CSc1nc2ccc(NS(=O)(=O)c3ccc(Br)s3)cc2s1 | -43.8* | -4.3 | -7.3 | 5.2 | 9.8 | -30.1
COc1ccccc1-c1cn(CC[C@H]2CC[C@H](NC(=O)NC(C)C)[C@@H](CO)O2)nn1 | -1.5 | x | 2.1 | 3.2 | 9.7 | 8.3
SMILES | Ecoli rRNA inh | CaV13 FRET inh | PGC1a acetyl inh | ERAP1 inh | DENV2 CPE | INS-1E GSIS act
COc1ccc(-c2cc(-c3ccccc3)c(C#N)c(S(C)=O)n2)cc1 (stereo unspecified) | x | -3.3 | 85.0* | x | x | x
C[C@H](CO)N1C[C@H](C)[C@@H](CN(C)S(=O)(=O)c2cccs2)Oc2c(NC(=O)c3ccncc3)cccc2C1=O | 0.3 | -11.9 | 13.6 | 3.0 | 1.0 | -2.2
C[C@@H]1CN([C@@H](C)CO)C(=O)c2cc(NC(=O)NC3CCCCC3)ccc2O[C@@H](C)CCCCO[C@H]1CN(C)C(=O)CCC(F)(F)F | -0.6 | x | 0.2 | -2.9 | 3.2 | -14.8
CCOC(=O)c1c(C)[nH]c(C(=O)COC(=O)/C=C/c2ccc3c(c2)OCO3)c1C | x | -4.3 | x | x | x | 59.4*
C[C@@H]1CN([C@H](C)CO)C(=O)c2cc(NC(=O)NC3CCCCC3)ccc2O[C@@H](C)CCCCO[C@H]1CN(C)Cc1ccc2c(c1)OCO2 | 2.9 | x | -2.0 | 2.4 | 63.5* | -29.6
C/C=C/c1ccc([C@H]2[C@@H](CO)N3CCCCN(C)C[C@H]23)cc1 | 5.4 | x | -5.2 | 0.1 | 54.1* | 23.4
CN(Cc1ccccc1)CC1CCCN(CCc2ccccc2F)C1 (stereo unspecified) | 6.1 | -5.5 | 11.0 | -1.6 | 39.5* | -2.6
O=C(c1ccccc1)N1CC[C@H]2[C@H](CO)Nc3ccc(C#Cc4ccccc4F)cc3[C@H]21 | -5.7 | x | -6.4 | -3.3 | 31.6* | 1.6
COC(=O)CCC(=O)OC1(C)C(=O)C2=CN(Cc3ccccc3)C(c3ccc(OC)cc3)=CC2=C(Br)C1=O (stereo unspecified) | 8.9 | -10.4 | x | 4.9 | -0.6 | -0.8
O=C(NCCCCc1ccccc1)c1cccc(NC(=O)c2ccccc2)c1 | -5.4 | -3.6 | -10.6 | -3.2 | -0.9 | -4.7
COc1ccc(C(C#N)=Cc2ccc(OC)c(OC)c2)cc1 | -43.9 | -2.5 | 0.5 | -2.2 | -2.5 | 80.3*
O=C(Nc1cc(F)ccc1F)N1CCCCN2[C@H](CO)[C@H](c3ccc(-c4ccccc4)cc3)[C@@H]2C1 | -2.1 | x | 7.4 | -1.2 | 8.3 | -39.3
CC(C)CN(C[C@H]1N[C@@H](CO)[C@@H]1c1ccc(-c2cncnc2)cc1)C(=O)C1CC1 | -0.5 | x | x | x | x | 7.1
CO[C@H]1CN(C)C(=O)c2cc(NC(=O)C3CC3)ccc2OC[C@H](C)N(Cc2nccs2)C[C@H]1C | -4.4 | x | -14.6 | -0.2 | -4.7 | -0.6
C[C@@H]1CCCCO[C@H](CN(C)Cc2ccc(C(F)(F)F)cc2)[C@@H](C)CN([C@@H](C)CO)C(=O)c2cc(NC(=O)c3ccccc3)ccc2O1 | -4.0 | x | 3.2 | -0.2 | 9.5 | -8.5
